From PubChem
HepG2 tox: counter-screen for TGF-b inhibitors: cytotoxicity in HepG2 cells | HepG2 CAGA-GFP viability, ATP luminescence, 18 h | Potency, µM (doses to about 46.1 µM), for the others: at the highest dose activity change, negative = cytotoxicity, most hits filed as cytotoxic | hit rate 0.76% among 410,000
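CellTiter-Glo luminescence gave cytotoxicity after 18 hours at 37 degrees C. The cells were HepG2 CAGA-GFP in 1% FBS DMEM, stimulated with 500 pg/mL TGF-beta after compound addition. %Activity was normalised to no-cell wells (complete cell-killing) and DMSO (no toxicity), and curves were fitted and classified.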
TGFb inhibitor: blocks TGF-b signaling | hit rate 1.2% among 410,000 | Potency, µM (titrated, usually from 46.1 µM), inactives show top-dose activity, negative = inhibition, most hits filed as inhibitors | HepG2 CAGA-GFP TGF-b/SMAD3 reporter, GFP fluorescence, 18 h; TGF-beta stimulated, 500 pg/mL final | AID 588855; note: % is set by controls: 0 for no effect and ±100 for the full control effect; nearly all actives have a fitted effect of over 65% in size
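HEPG2 CAGA-GFP reporter cells (1000/well, DMEM with 1% FBS) received compounds, then recombinant TGF-beta at 500 pg/mL final for 18 hours at 37 degrees C. Per-cell GFP summed per well was normalised to unstimulated and stimulated DMSO controls before curve fitting.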
RORgamma inh: inhibitors of mouse ROR gamma transcriptional activity. P51450. AID 2551. Potency, µM (highest dose often 53.6 µM), for inactives: at the top dose activity change, negative = inhibition, usual class: inhibitors. hit rate 5.4% among 310,000. Drosophila S2 Gal4-RORgamma UAS-luciferase reporter, 20 h; note: % is set by controls: 0 for no effect and ±100 for the full control effect; nearly all actives have a fitted effect of over 60% in size
Target sequence (P51450 whole entry, looked up, the tested form may be a part): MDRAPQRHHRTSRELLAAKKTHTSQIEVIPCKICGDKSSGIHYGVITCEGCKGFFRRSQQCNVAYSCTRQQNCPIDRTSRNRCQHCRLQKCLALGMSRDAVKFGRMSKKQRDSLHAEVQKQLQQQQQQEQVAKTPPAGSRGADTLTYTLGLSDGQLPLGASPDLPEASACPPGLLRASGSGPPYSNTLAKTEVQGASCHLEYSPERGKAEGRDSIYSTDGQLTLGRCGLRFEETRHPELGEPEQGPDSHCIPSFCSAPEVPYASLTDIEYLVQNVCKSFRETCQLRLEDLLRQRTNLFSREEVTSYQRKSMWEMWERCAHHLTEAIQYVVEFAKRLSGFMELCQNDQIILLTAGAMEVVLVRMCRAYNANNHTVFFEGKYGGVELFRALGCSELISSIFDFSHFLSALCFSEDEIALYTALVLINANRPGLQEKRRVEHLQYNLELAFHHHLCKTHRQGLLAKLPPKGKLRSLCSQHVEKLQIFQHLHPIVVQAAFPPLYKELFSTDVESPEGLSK
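Schneider cells (Drosophila), stable Gal4 DBD–ROR gamma + UAS-luc; 1 hr cmpd preincubation; Cu2+ induction 700 uM final; 20 hr ambient; luminescence.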
Gal4-VP16 FLuc: Gal4-VP16 reporter inhibition counter-screen | Drosophila S2 Gal4-VP16 UAS-luciferase, luminescence, 20 h | Potency, µM (series often up to 53.6 µM), without a hit: top-dose activity, negative = inhibition, usual class: inhibitors | hit rate 3.5% among 310,000 | AID 2546;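 note: Gal4-VP16 expression switched on by copper sulfate through the metallothionein promoter; % is set by controls: 0 for no effect and ±100 for the full control effect; nearly all actives have a fitted effect of over 50% in size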
S2 tox: viability counter-screen for ATXN expression inhibitors; Potency, µM (highest dose often 56.7 µM), actives largely listed as cytotoxic; S2 cells (HEK-293 line with an ATXN2-luciferase reporter) viability, CellTiter-Fluor protease fluorescence, 24 h; AID 651635; hit rate 0.49% among 400,000; note: nearly all actives have a fitted effect of over 40% in size
ATXN2 expr inh: ATXN2 expression inhibition; hit rate 0.72% among 360,000; HEK-293 ATXN2-luciferase reporter, luminescence, 24 h; Potency, µM (titrated, usually from 57 µM), for inactives: at the top dose activity change, negative = inhibition, most hits filed as inhibitors; note: % is set by controls: 0 for no effect and ±100 for the full control effect; nearly all actives have a fitted effect of over 55% in size
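ATXN2-luciferase reporter cells (luciferase flanked by upstream and downstream ATXN2 gene portions) were treated 24 h at 37 °C with compounds at up to 57 uM. SteadyGlo luminescence gave expression; GF-AFC fluorescence gave viability.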
The depositor's hits bear a star; i = inactive; u = inconclusive; x = not tested or not shown; ! = not active in a repeat; [ ] = dose if it differs, or a comment. A selection: hits, their analogues and other compounds. The true share with any hit is near 6.1%. Calls come from the whole dose curve; as a rule, active = well fitted curve in the direction sought with a large enough effect; inconclusive = small, poorly fitted or top-dose-only effect, or another doubt; inactive = no such curve, though single readings can be large; an effect the other way counts as inactive or inconclusive. Potency is the fitted concentration of half-maximal effect.

SMILES | HepG2 tox | TGFb inhibitor | RORgamma inh | Gal4-VP16 FLuc | S2 tox | ATXN2 expr inh
C=C(C)[C@@H]1CC[C@]2(C)CC[C@]3(C)[C@H](CC[C@@H]4[C@@]5(C)CC[C@H](O)C(C)(C)[C@H]5CC[C@]43C)[C@@H]12 | x | x | x | x | x | 5%
CSc1nn(Cc2ccc(Cl)cc2)c(N(C(C)=O)C(C)=O)c1S(=O)(=O)c1ccccc1 | -51% | u | x | x | x | u
C=CCNC(=S)NNC(=O)CCC(O)CCCCC (centres undefined) | -32% | -2% | 10µM* | -16% | i | -7%
CCOc1ccc(CNCc2c(C(=O)O)c(C)n(Cc3c(F)cccc3Cl)c2C)cc1OC | -17% | -12% | x | x | i | -11%
C#CCOCCOCCOCCNc1nc(N2CCN(C(=O)CCCCCCCCCCNC(=O)[C@H](CCCCN)n3cc(CCO)nn3)CC2)nc(N2CCN(C(=O)CCCCCCCCCCNC(=O)[C@H](CCCCN)n3cc(CCO)nn3)CC2)n1 | -24% | u | x | x | u | -8%
CCC(=O)Nc1ccc(NC(=S)NC(=O)/C=C/c2ccccc2)cc1 | -21% | 2% | 13µM* | u | u | -21%
CCS(=O)(=O)N1Cc2ccccc2CC1C(=O)Nc1nc2c(C)cccc2s1 (centres undefined) | -12% | 0% | 3.5µM* | 5.6µM* | i | 21%
Cc1cc(OCc2cc(C(=O)N3CCN(C)C(=O)[C@@H]3C)no2)cc(C)c1Cl | -6% | u | -34% | 14µM* | i | u
Cc1cccc(-n2c(C)nc3c(cnn3-c3ccc(F)cc3)c2=O)c1 | -21% | -10% | -39% | 7.1µM* | i | 5%
CN(C)C(=S)NC(=O)c1cccc(Cl)c1 | -21% | 2% | 0.56µM* | 2µM* | i | -10%
Cc1cnc(NC(=O)c2cc3ccccc3o2)s1 | -2% | -1% | 6.3µM* | 13µM* | u | 5%
COc1ccccc1C1NC(c2ccc3c(c2)OCO3)=CC(c2cc(Cl)ccc2O)N1 (centres undefined) | -30% | u | x | x | x | x
CCCCCc1c(-c2ccccc2)ncn1CCc1ccccc1OC | x | x | x | x | u | 0%
COC(=O)c1ccc(-c2nc3cc(Cl)c(N)cc3s2)cc1 | 4% | -9% | 5µM* | -10%[0.365 µM] | i | -3%
O=C(/C=C/c1ccccc1)NC(=S)NNC(=O)Cc1cccs1 | -10% | -26% | 2.5µM* | 5µM* | i | -20%
Cc1ccnc(NC(=O)c2ccccc2NC(=O)c2ccc(Cl)cc2Cl)c1 | -1% | u | u | 13µM* | x | x
CCC(=O)Nc1cccc(NC(=S)NC(=O)Cc2ccccc2)c1 | 4% | 7% | -22% | 1% | i | 0%
N=c1n(CC(=O)c2ccc(Br)cc2)c2ccccc2n1Cc1ccccc1 | -99% | 16µM* | x | x | x | u
CN(C)c1ccc2c(-c3ccccc3)c3ccc(=[N+](C)C)cc-3oc2c1 | x | x | u | 3.2µM* | x | x
COC(=O)[C@H]1CC2(CC=C(C)C)C(=O)[C@@](CC=C(C)C)(C(=O)C(C(=O)c3ccccc3)=C2OC)C1(C)C (tested in a mixture with another compound) | x | x | 28% | -13% | x | x
Cc1ccccc1-c1cnc(C(O)c2ccc(Cl)c(F)c2)[nH]1 (centres undefined) | 3.2µM* | -21% | x | x | i | 3%
CCCS(=O)(=O)NCc1c(C)ncc2c1CCN(C(=O)c1ccc3[nH]c4c(c3c1)CCCC4)C2 | x | x | x | x | i | x
COc1ccc(C(=O)c2sc(Nc3ccccc3)nc2N)cc1OC | -13% | 13µM* | 13% | u | x | u
O=C(NC1CCCC1)c1cnn(-c2ccc(F)cc2F)c1C1CCNCC1 | -9% | 18% | x | x | i | 11%
CCOC(=O)c1nc(S(C)(=O)=O)ncc1Cl | 11µM* | u | 4µM* | 5µM* | x | u
SMILES | HepG2 tox | TGFb inhibitor | RORgamma inh | Gal4-VP16 FLuc | S2 tox | ATXN2 expr inh
Cc1cc(C)n(CC2CC(=O)N(c3ccc(F)c(Cl)c3)C2=O)n1 (centres undefined) | 0% | 32% | 14µM* | 4% | i | -3%
CN(C)c1ccc(/C=C2\C=Cc3ccccc32)cc1N | -35% | -20% | x | x | x | x
CCOC(=O)c1ccc(NC(=O)c2nc[nH]c2C(=O)N(CC)CC)cc1 | 17% | -2% | 11µM* | u | i | -1%
O=C(N/N=C/c1ccccc1F)c1cc2c(ccc3ccccc32)o1 | 1% | -6% | u | u | i | -22%
COc1cc2c(cc1OC)CN(CCC(=O)c1ccc(Br)cc1)CC2 | -27% | u | 11µM* | u | i | x
CCOc1ccc(OCCSc2nc3ccccc3[nH]2)cc1 | 3% | u | 1% | 1% | i | -2%
CC1CCC(C(C)C)C(OC(=O)Cn2c(-c3ccccc3)[n+](C)c3ccccc32)C1 (centres undefined) | -53% | 5.6µM*! | u | 6.3µM* | u | u
C[n+]1ccnc2cc(Cl)ccc21 | 1.4µM* | 1.1µM* | x | x | x | x
CNC(=O)C1CCC(Cn2c(=O)c3sccc3n(CC(=O)NCc3cccc(OC)c3)c2=O)CC1 (centres undefined) | -15% | 3% | x | x | i | 14%
S=C(NCC1CCCCC1)Nc1ccc(Oc2ccccc2)cc1 | -13% | u | 2.8µM* | 5µM* | u | u
COCCn1c(=O)c(C)nc2cncnc21 | x | x | -2% | -6% | x | x
COC(=O)C1=C(C(=O)OC)SC2(S1)C(C(=O)OC)=C(C(=O)OC)SC1=C2c2cc(C)cc(C)c2NC1(C)C | -17% | -19% | 13µM* | -17% | i | 12%
CCOC(=O)c1cc2c(nc1N)CCCC2 | -52% | -2% | -15% | -16% | i | 4%
CN(C)c1ccc(C=O)cc1[N+](=O)[O-] | -37% | -15% | x | x | x | x
C=CCS(=O)(=O)c1nc2ccccc2s1 | 10µM* | 18µM* | 19% | -12% | x | u
Cc1ccsc1/C=C1\Oc2cc(OCC(=O)c3ccccc3)ccc2C1=O | 11% | 23% | 16µM* | u | i | 0%
CC(=O)Nc1nc(NC(=O)C(Cl)(Cl)Cl)n(-c2ccccc2)n1 | -3% | 3% | 7.1µM* | 13µM* | i | -20%
COc1ccccc1NC(=O)c1oc2ccccc2c1NC(=O)c1c(F)cccc1F | -3% | -4% | x | x | i | 8%
COCCn1c(C)cc(O)c(C(c2ccc(F)cc2)N2CCN(c3ccccc3)CC2)c1=O (centres undefined) | 0% | 11% | x | x | x | x
COC(=O)c1ccc(CC(=O)c2ccc(O)cc2O)o1 | -11% | 9% | 1% | 9% | i | 1%
Cc1c(C(=O)NCCN2CCOCC2)cnn1-c1nccc(-c2cc3ccccc3o2)n1 | x | x | x | x | i | x
